The values that follow come from PubChem BioAssay AID463187 (University of Pittsburgh Molecular Library Screening Center, 2010).

SMILES strings stand for the structures. Values joined by “and” are separate entries in the source; they are usually repeats but may differ in a detail not shown here. Equal entries are not always repeated. Screen size: about 220,000 compounds; about 1,500 (0.68%) were called active.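 Rule for the calls: active = Hck-Nef kinase inhibition above about 50% (limit read from the data); inactive = inhibition below that limit.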 The full list was thinned out, with actives kept by preference.

The target in the assay is Tyrosine-protein kinase HCK (Homo sapiens) (UniProt P08631). In words: Hck:Nef complex kinase activity blockers – biochemical, Z-Lyte FRET, 384-well, Hck-YEEI, primary screen (AID 463187).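 Note: 0% = DMSO with Hck plus Nef and 100% = Hck alone without Nef.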 Particulars: Recombinant Hck-YEEI plus Nef, Z-Lyte FRET kinase assay; at 20 µM; stronger effect = higher value.
Tyrosine-protein kinase HCK (Homo sapiens), sequence (P08631 whole entry, looked up): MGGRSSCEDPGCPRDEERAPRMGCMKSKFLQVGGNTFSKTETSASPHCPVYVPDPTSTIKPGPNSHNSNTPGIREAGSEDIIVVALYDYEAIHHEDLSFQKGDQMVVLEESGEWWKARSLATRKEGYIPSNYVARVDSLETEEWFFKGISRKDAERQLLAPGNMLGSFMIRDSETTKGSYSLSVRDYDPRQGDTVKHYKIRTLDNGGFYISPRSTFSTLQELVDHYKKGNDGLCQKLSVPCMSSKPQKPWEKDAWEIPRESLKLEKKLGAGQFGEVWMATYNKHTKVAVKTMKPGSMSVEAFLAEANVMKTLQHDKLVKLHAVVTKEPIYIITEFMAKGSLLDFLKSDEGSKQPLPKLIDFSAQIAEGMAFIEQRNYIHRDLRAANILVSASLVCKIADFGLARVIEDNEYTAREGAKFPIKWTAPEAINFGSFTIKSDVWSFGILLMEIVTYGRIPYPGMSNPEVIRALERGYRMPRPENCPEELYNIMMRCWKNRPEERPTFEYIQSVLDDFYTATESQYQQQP
A word on the inhibition: it is the drop in the measured response relative to a control, in per cent. `C=CCn1c(N)c(S(=O)(=O)c2cccs2)c2nc3ccccc3nc21`: the inhibition was 21.6% (inactive). Turning to `CCC(O)C1CCN(Cc2cn(-c3ccc(OC)cc3)nc2-c2cccc(F)c2)CC1` (stereo unspecified), the inhibition is -11.2% (inactive).

As to `CCC(CC)C(=O)Nc1ccc(S(=O)(=O)Nc2nccs2)cc1`, the inhibition is 15.9% (inactive). Regarding `CN(CC(=O)Nc1cccc(F)c1)CC(=O)Nc1cccc([N+](=O)[O-])c1`, the inhibition was 64.6% (active). As to `O=C(CSc1cccc2cccnc12)N/N=C/c1cccnc1`, the inhibition was 51.3% (active). Turning to `COc1cccc(C2Nc3cccc4cccc(c34)N2)c1`, the inhibition is 21.8% (inactive). Next, `N/C(=N\S(=O)(=O)c1cc(C(F)(F)F)cc(C(F)(F)F)c1)c1cccs1`: -0.264% (inactive). As for `Cc1cc(C)c2c(n1)nn1c(N3CCOCC3)cc(C)nc21`, the inhibition was 58.8% (active).

With `NC(=O)Nc1ccccc1C(=O)NCCc1ccccc1`, the inhibition was 1.58% (inactive).

In the case of `CCCc1nc2ccccc2c(C(=O)OCC(=O)c2ccc3c(c2)NC(=O)CO3)c1CC`, the inhibition is -1.08% (inactive). With `CC(C)n1c(CN2CCN(Cc3ccccc3)CC2)nc2ccccc21`, the inhibition was 5.34% (inactive). Next, `CC(C)CNC(=O)/C=C/C(=O)O`: -8.82% (inactive) and 22% (inactive); `O=C1CSC(=S)N1/N=C/c1ccc(O)c([N+](=O)[O-])c1`: 118% (active); `O=C(O)/C=C/c1cn(Cc2ccccc2)nc1-c1cccs1`: -1.06% (inactive). For `Cc1[nH]nc(-c2ccc(OCc3cnn(-c4ccccc4)c3)cc2O)c1Oc1ccc(Cl)cc1`, the inhibition was 0.631% (inactive). On to `Cc1ccc(N2C(=O)CC(Nc3cccc4ccccc34)C2=O)cc1` (stereo unspecified), for which the inhibition is 20.6% (inactive). Next, `CC(=O)Nc1ccc(SCC(=O)Nc2ccccc2Oc2ccccc2)cc1`: 0.985% (inactive); `Cc1cc(/C=N/n2cnnc2)c(C)n1-c1cccc(C(=O)O)c1`: -0.934% (inactive); `C/C=C/C(=O)Nc1nnc(C(C)C)s1`: 6.42% (inactive). Next, `O=C(NCc1csc(-c2cccs2)n1)C1CC1`: -1.15% (inactive).

Consider `N#C/C(=C/c1ccc(N2CCOCC2)o1)C(=O)N1CCOCC1`, for which the inhibition is 1.17% (inactive).

For the compound `COc1ccc(C(=O)Nc2ccc(S(=O)(=O)Nc3onc(C)c3C)cc2)cc1OC`, the inhibition was 2.01% (inactive).

As for `Cc1cc(C)c2nc(-c3cccnc3)cc(C(=O)Nc3ccc(S(=O)(=O)Nc4onc(C)c4C)cc3)c2c1`, the inhibition was 62.9% (active).

In the case of `CC1=NN(/C(=N\c2nnc(C)s2)Nc2ccccc2)[C@H](c2ccc(C)cc2)S1`, the inhibition was -3.06% (inactive).

On to `O=C(Nc1ccncc1)c1cc(-c2ccccn2)nc2ccc(Br)cc12`, for which the inhibition is 81.4% (active).

Regarding `O=C(N/N=C/c1coc2ccccc2c1=O)c1cc2ccccc2o1`, the inhibition was 49.1% (inactive). In the case of `COC(=O)COc1ccc2oc(=O)cc(C)c2c1`, the inhibition was 1.26% (inactive).

`C=CCn1c(=N)n(CC(O)COc2ccc(OC)cc2)c2ccccc21` (stereo unspecified): the inhibition is 16% (inactive). Next, `Cc1c(CCOC(=O)CC23CC4CC(CC(C)(C4)C2)C3)sc[n+]1Cc1ccc([N+](=O)[O-])cc1`: 6.69% (inactive); `COc1c(O)cc2oc(-c3ccc(O)c(O)c3)cc(=O)c2c1O`: 97.3% (active). Next, `CCS(=O)(=O)c1ccc2c(c1)N(S(=O)(=O)c1ccccc1)CC(C(=O)O)O2` (stereo unspecified): 1.06% (inactive). Next, `COC(=O)C1=C(C)Nc2ncnn2C1c1cccnc1` (stereo unspecified): 0.821% (inactive); `CCc1ccccc1N1CN(Cc2ccco2)CNC1=S`: 3.91% (inactive). As for `C=CCSc1nc(Cc2ccc(Cl)cc2)nc2ccccc12`, the inhibition is -0.392% (inactive). As for `Cc1ccc(S(=O)(=O)c2c(N)n(C)c3nc4ccccc4nc23)cc1`, the inhibition was 52.7% (active). Take `COc1cccc(/C=C2\SC(=N)N(c3ccc(F)cc3)C2=O)c1`: the inhibition was 26.2% (inactive). With `CCOc1ccc(-c2n[nH]c(C)c2-c2ccccn2)c(O)c1`, the inhibition was -15.5% (inactive).

Regarding `Cc1onc(C(=O)NN)c1C(=O)N1CCN(C(c2ccccc2)c2ccccc2)CC1`, the inhibition is 16.6% (inactive). Consider `CCOC(=O)CSc1nc2ccc(C)cc2[nH]1`, for which the inhibition was 10.3% (inactive). Next, `O=[N+]([O-])c1cc(Cl)cc(/C=N/NC(=S)Nc2cc(S(=O)(=O)N3CCOCC3)ccc2Cl)c1O`: 68.6% (active). Next, `c1ccc(-c2cc3c(NCC4COc5ccccc5O4)ncnc3s2)cc1` (stereo unspecified): 5.9% (inactive); `C=C(C)COc1ccc(-c2n[nH]c(C)c2-c2ccccc2OC)c(O)c1`: 12.1% (inactive); `Cc1ccc2nc(-c3ccccn3)cc(C(=O)Nc3ccc4c(c3)OCO4)c2c1`: -2.84% (inactive).

Turning to `COc1cc(NC(=O)COC(=O)CSc2ccc3ccccc3c2)c(C)cc1[N+](=O)[O-]`, the inhibition was 2.59% (inactive). Next, `Cc1cccc(-[n+]2c(-c3cccc(Br)c3)[nH]c3nc4ccccc4nc32)c1`: 50.4% (active); `CCCC(=O)Nc1nc2ccc(NC(=O)c3c(F)c(F)c(OC)c(F)c3F)cc2s1`: 13.4% (inactive). `COc1ccc(N2CCN(c3ccc([N+](=O)[O-])cc3Cl)CC2)cc1`: the inhibition is 9.48% (inactive). As for `O=C(Nc1ccc(Cl)cc1)Nc1ccc(Oc2cccnc2)nc1`, the inhibition was -9.14% (inactive). Next, `CCOC(=O)c1ccc[n+](CC(=O)Nc2ccccc2OC(F)F)c1`: 3.79% (inactive); `COC(=O)c1ccc(OCC(O)CN(CCO)CC(O)Cn2ccc3ccccc32)cc1` (stereo unspecified): 60.4% (active); `O=C(CN1C(=O)/C(=C\c2ccccc2F)SC1=S)Nc1nc2ccccc2s1`: 4.36% (inactive).

Consider `CC(C)Cn1cnc2c1c(=O)n(CC(O)c1ccccc1)c(=O)n2CC(C)C` (stereo unspecified), for which the inhibition is 1.05% (inactive).

Consider `COc1ccc(CCNCC(O)Cn2ccc3ccccc32)cc1OC` (stereo unspecified), for which the inhibition is 37.4% (inactive). Next, `COc1ccc(CCn2c(=N)c(C(=O)NCc3ccco3)cc3c(=O)n4cccc(C)c4nc32)cc1`: 7.77% (inactive). Next, `Brc1ccc(CSc2ccc(-c3ccco3)nn2)cc1`: 22.4% (inactive). Next, `O=C(COc1ccccc1F)NNC(=O)c1ccc(N2CCCCC2)c([N+](=O)[O-])c1`: 2.35% (inactive); `COc1cc(N=Cc2c(O)[nH]c3ccccc23)cc(OC)c1OC`: 34.4% (inactive). For the compound `Cc1cc(C)cc(C(=O)NC(=S)Nc2ccc3[nH]c(=O)[nH]c3c2)c1`, the inhibition was 2.61% (inactive).

As to `CCC(C)(C)NC(=O)CN(Cc1cccs1)C(=O)CNS(=O)(=O)c1ccc(F)cc1`, the inhibition is 15.6% (inactive).

Turning to `Cc1ccc(C)c(SCc2nc3sc(C(=O)O)c(C)c3c(=O)[nH]2)c1`, the inhibition was 30.6% (inactive).

For `O=C(COC(=O)c1ccccc1C(=O)N1CCN(c2ccccc2)CC1)NCc1ccccc1`, the inhibition is -5.15% (inactive).

In the case of `O=C(NNC(=O)c1csc(-c2cccnc2)n1)Nc1ccc(Cl)cc1`, the inhibition is 52.2% (active). Turning to `Cc1ccc(SC(CC(=O)c2ccc(C(C)(C)C)cc2)C(=O)O)cc1` (stereo unspecified), the inhibition is 73.6% (active).

In the case of `CC(C)C[C@H](CO)Nc1nc(N(C)c2cccc(Cl)c2)c2ncn(C(C)C)c2n1`, the inhibition was 29.9% (inactive). Next, `CC(C)NC(=O)/C(C#N)=C\c1ccc(N(C)C)c(Br)c1`: 7.25% (inactive). Next, `CC(C)n1c(-c2cccs2)nc2ccccc21`: 10.6% (inactive); `O=C1Oc2ccccc2C(=O)/C1=C/c1ccccc1O`: 80.6% (active). Next, `COc1ccc(C(=O)n2nc(-c3ccc(C)cc3)nc2N)cc1OC`: -1.4% (inactive); `CCOC(=O)N/N=C/c1cccnc1`: -26.2% (inactive).

As for `O=S(=O)(Cc1ccccc1)c1nc2ccccc2n1Cc1ccccn1`, the inhibition is 5.67% (inactive). Next, `NC(=O)C[C@@H]1NC(=O)CNC(=O)c2cc([N+](=O)[O-])cc(I)c2NCCC(C(N)=O)NC1=O` (stereo partly specified): -7.95% (inactive). Take `Cc1ccc2nc(/C(C#N)=C\c3ccc(OC(=O)c4cccs4)cc3)[nH]c2c1`: the inhibition is 57.1% (active). Next, `Cc1cccc2cc(CN(C(=O)c3cccs3)c3ccccc3)c(=O)[nH]c12`: 3.68% (inactive); `CCc1cccc2c(=O)c(C(=O)NCCCOC)c[nH]c12`: -18.3% (inactive). Consider `CN(C(=O)COC(=O)c1cc(-c2ccco2)nc2ccccc12)C1CCS(=O)(=O)C1` (stereo unspecified), for which the inhibition is 65.3% (active).

`CC1=CC(C)(C)NC(=S)N1c1ccccc1`: the inhibition was -1.08% (inactive). Next, `COc1ccc(NC(=S)NCc2cccs2)c(OC)c1`: 0.854% (inactive); `O=[N+]([O-])C(=c1ccc2c(c1)N1C3=C(CCCC3)CC3CCCCC31N=2)[N+](=O)[O-]` (stereo unspecified): 73% (active). Next, `Cc1ccc(C(=O)CS(C)(=O)=O)cc1`: 1.08% (inactive); `CC1(C)CC(=O)C(C2c3ccccc3S(=O)(=O)c3ccccc32)C(=O)C1`: 2.74% (inactive).

As for `C/C(CC(=O)Nc1ccc(C)cc1C)=N\NC(=O)C(C)C`, the inhibition is 14.7% (inactive). Next, `CC(=O)Nc1ccc(Nc2c3ccccc3nc3ccccc23)cc1`: 12.8% (inactive); `O=C(N/N=C/c1ccc([N+](=O)[O-])cc1)C(=O)N1CCCC1`: 6.04% (inactive); `O=C(NCc1cccs1)c1cc(-c2ccccn2)nc2ccc(Br)cc12`: -19.4% (inactive). Take `CCCNC(=O)N1CCN(C(=O)NCCC)CC1`: the inhibition was 0.793% (inactive). Turning to `COc1cccc(C(=O)c2cc3ccc(O)cc3oc2=O)c1`, the inhibition is 63.1% (active).

On to `O=C(Nc1ccc(S(=O)(=O)Nc2nccs2)cc1)c1cc(-c2ccncc2)nc2ccccc12`, for which the inhibition is 75% (active). Next, `Cc1cccc(/C(N)=N/OC(=O)c2ccccc2Cl)c1`: 5.79% (inactive).

`CNc1ccc(SC#N)cc1`: the inhibition is 33.3% (inactive). Regarding `CCOc1ccccc1C1C(C(=O)OC)=CN(C)C=C1C(=O)OC`, the inhibition was 71.8% (active). Next, `Cc1c(Cc2ccccc2)c(=O)oc2cc(OCC(N)=O)ccc12`: 28.6% (inactive).
